# Results taken from the supplement of paper PMC8975748.
# Counter-ions that a name gives are not always drawn. ± gives the standard deviation of the averaged measurements.
# Tests used:
# [1] = tested on: Saccharomyces cerevisiae BY4741 SeMeCo community; assay: mean cell size (pixel area) (pixels); higher = larger cells; details: 10 µM; 24 h; SM minimal medium
# Summary of the method: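 Drug was acoustically predosed into 384-well plates to a final 10 µM in SM medium, and each well received 70 µl of Saccharomyces cerevisiae BY4741 diluted to OD600 = 0.3 from an overnight preculture at OD600 = 1.0. This four-plasmid fluorescent community carries one fluorescent marker per plasmid, and each plasmid complements one auxotrophy. After 24 h, the cells were fixed with paraformaldehyde and imaged by automated confocal microscopy, and Harmony analysis yielded mean cell pixel area per well. Each value is averaged over 3 replicates. Same SeMeCo high-content imaging drug screen: Selleck FDA-approved drugs at 10 µM, 24 h in SM medium, 384-well plates, 3 replicates.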
# [2] = tested on: Saccharomyces cerevisiae BY4741 SeMeCo community; assay: z-score of prototroph abundance vs DMSO median; higher = larger share of this subpopulation than in DMSO controls; details: 10 µM; 24 h; SM minimal medium; subpopulation (auxotrophy): Prototroph
# Summary of the method: (§1)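 Automated confocal microscopy of paraformaldehyde-fixed cells was used to follow a Saccharomyces cerevisiae BY4741 community carrying four plasmids, each restoring one auxotrophy and encoding a distinct fluorescent protein. The community was pre-grown overnight to OD600 1.0, diluted to 0.3, and added at 70 µl to 384-well plates acoustically predosed with library drugs (10 µM final) for 24 h of growth in minimal SM medium. Single-auxotroph fluorescent strains set thresholds and autofluorescence correction, and each subpopulation's abundance was scored as a z-score against the vehicle-well median.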
# [3] = tested on: Saccharomyces cerevisiae BY4741 SeMeCo community; assay: z-score of subpopulation abundance vs DMSO median, subpopulation auxotrophic for M; higher = larger share of this subpopulation than in DMSO controls; details: 10 µM; 24 h; SM minimal medium; subpopulation (auxotrophy): M
# Summary of the method: as §1
# [4] = tested on: Saccharomyces cerevisiae BY4741 SeMeCo community; assay: z-score of subpopulation abundance vs DMSO median, subpopulation auxotrophic for L; higher = larger share of this subpopulation than in DMSO controls; details: 10 µM; 24 h; SM minimal medium; subpopulation (auxotrophy): L
# Summary of the method: as §1
# [5] = tested on: Saccharomyces cerevisiae BY4741 SeMeCo community; assay: z-score of subpopulation abundance vs DMSO median, subpopulation auxotrophic for U; higher = larger share of this subpopulation than in DMSO controls; details: 10 µM; 24 h; SM minimal medium; subpopulation (auxotrophy): U
# Summary of the method: as §1
# [6] = tested on: Saccharomyces cerevisiae BY4741 SeMeCo community; assay: z-score of subpopulation abundance vs DMSO median, subpopulation auxotrophic for LU; higher = larger share of this subpopulation than in DMSO controls; details: 10 µM; 24 h; SM minimal medium; subpopulation (auxotrophy): LU
# Summary of the method: as §1
# [7] = tested on: Saccharomyces cerevisiae BY4741 SeMeCo community; assay: z-score of subpopulation abundance vs DMSO median, subpopulation auxotrophic for LM; higher = larger share of this subpopulation than in DMSO controls; details: 10 µM; 24 h; SM minimal medium; subpopulation (auxotrophy): LM
# Summary of the method: as §1
# [8] = tested on: Saccharomyces cerevisiae BY4741 SeMeCo community; assay: z-score of subpopulation abundance vs DMSO median, subpopulation auxotrophic for HM; higher = larger share of this subpopulation than in DMSO controls; details: 10 µM; 24 h; SM minimal medium; subpopulation (auxotrophy): HM
# Summary of the method: as §1
# [9] = tested on: Saccharomyces cerevisiae BY4741 SeMeCo community; assay: z-score of subpopulation abundance vs DMSO median, subpopulation auxotrophic for HU; higher = larger share of this subpopulation than in DMSO controls; details: 10 µM; 24 h; SM minimal medium; subpopulation (auxotrophy): HU
# Summary of the method: as §1
# [10] = tested on: Saccharomyces cerevisiae BY4741 SeMeCo community; assay: z-score of subpopulation abundance vs DMSO median, subpopulation auxotrophic for UM; higher = larger share of this subpopulation than in DMSO controls; details: 10 µM; 24 h; SM minimal medium; subpopulation (auxotrophy): UM
# Summary of the method: as §1
# [11] = tested on: Saccharomyces cerevisiae BY4741 SeMeCo community; assay: z-score of subpopulation abundance vs DMSO median, subpopulation auxotrophic for HL; higher = larger share of this subpopulation than in DMSO controls; details: 10 µM; 24 h; SM minimal medium; subpopulation (auxotrophy): HL
# Summary of the method: as §1
# [12] = tested on: Saccharomyces cerevisiae BY4741 SeMeCo community; assay: z-score of subpopulation abundance vs DMSO median, subpopulation auxotrophic for HLU; higher = larger share of this subpopulation than in DMSO controls; details: 10 µM; 24 h; SM minimal medium; subpopulation (auxotrophy): HLU
# Summary of the method: as §1
# [13] = tested on: Saccharomyces cerevisiae BY4741 SeMeCo community; assay: z-score of subpopulation abundance vs DMSO median, subpopulation auxotrophic for HLM; higher = larger share of this subpopulation than in DMSO controls; details: 10 µM; 24 h; SM minimal medium; subpopulation (auxotrophy): HLM
# Summary of the method: as §1
# [14] = tested on: Saccharomyces cerevisiae BY4741 SeMeCo community; assay: z-score of subpopulation abundance vs DMSO median, subpopulation auxotrophic for LUM; higher = larger share of this subpopulation than in DMSO controls; details: 10 µM; 24 h; SM minimal medium; subpopulation (auxotrophy): LUM
# Summary of the method: as §1
# [15] = tested on: Saccharomyces cerevisiae BY4741 SeMeCo community; assay: z-score of subpopulation abundance vs DMSO median, subpopulation auxotrophic for HLUM; higher = larger share of this subpopulation than in DMSO controls; details: 10 µM; 24 h; SM minimal medium; subpopulation (auxotrophy): HLUM
# Summary of the method: as §1
# [16] = tested on: Saccharomyces cerevisiae BY4741 SeMeCo community; assay: z-score of subpopulation abundance vs DMSO median, subpopulation auxotrophic for HUM; higher = larger share of this subpopulation than in DMSO controls; details: 10 µM; 24 h; SM minimal medium; subpopulation (auxotrophy): HUM
# Summary of the method: as §1
# [17] = tested on: Saccharomyces cerevisiae BY4741 SeMeCo community; assay: z-score of subpopulation abundance vs DMSO median, subpopulation auxotrophic for H; higher = larger share of this subpopulation than in DMSO controls; details: 10 µM; 24 h; SM minimal medium; subpopulation (auxotrophy): H
# Summary of the method: as §1
Compound,mean cell size [1],z-score of prototroph abundance [2],z-score of subpopulation abundance [3],z-score of subpopulation abundance [4],z-score of subpopulation abundance [5],z-score of subpopulation abundance [6],z-score of subpopulation abundance [7],z-score of subpopulation abundance [8],z-score of subpopulation abundance [9],z-score of subpopulation abundance [10],z-score of subpopulation abundance [11],z-score of subpopulation abundance [12],z-score of subpopulation abundance [13],z-score of subpopulation abundance [14],z-score of subpopulation abundance [15],z-score of subpopulation abundance [16],z-score of subpopulation abundance [17]
CC[C@H](C)C(=O)O[C@H]1CCC=C2C=C[C@H](C)[C@H](CC[C@@H]3C[C@@H](O)CC(=O)O3)[C@H]21 [Mevastatin],11.6 ± 0.14,0.08,-0.77,-0.41,0.22,0.06,-0.31,-0.1,0.2,0.52,0.72,0.15,-0.6,-0.11,-0.71,,
CN(C)C[C@@H]1CCn2cc(c3ccccc32)C2=C(C(=O)NC2=O)c2cn(c3ccccc23)CCO1,,-0.66,-0.34,1.34,0.49,1.13,0.82,,,-0.29,1.61,1.21,0.91,0.63,0.34,-0.43,
CN(C)c1cc(NC(=O)CNC(C)(C)C)c(O)c2c1CC1CC3C(N(C)C)C(=O)C(C(N)=O)=C(O)C3(O)C(=O)C1=C2O (stereo not given) [Tigecycline],,0.44,-1.16,-1.67,0.22,-0.07,-0.64,-0.15,,-0.23,,-0.27,0.02,-0.85,,-0.19,0.59
CCC1(C)CC(=O)NC1=O (stereo not given) [Ethosuximide],12.6 ± 0.19,-0.06,-0.27,0.6,0.64,0.79,-0.21,-0.5,-0.46,-0.4,0.36,-0.1,0.8,1.11,0.48,,-0.94
Cc1nc(C)c(Cl)c(O)c1Cl [Clopidol],,0.11,-0.51,0.46,,0.07,-0.19,-0.62,-0.28,,0.28,-0.09,0.14,-0.04,-0.36,-0.08,
Cc1ccccc1C(OCCN(C)C)c1ccccc1 (stereo not given) [Orphenadrine Citrate],,0.04,-0.02,-0.09,0.9,0.36,-0.43,-0.64,,0.14,-1.07,0.33,-0.97,0.36,-0.1,-0.13,-0.33
CCN1CC(CCN2CCOCC2)C(c2ccccc2)(c2ccccc2)C1=O (stereo not given) [Doxapram HCl],,0.14,0,-1.14,0.42,-1.17,-0.29,,,0.7,-1.3,-0.53,-1.09,,-0.71,0.9,
COc1ccccc1OCC(O)CN1CCN(CC(=O)Nc2c(C)cccc2C)CC1 (stereo not given) [Ranolazine],,-0.25,0.23,0.18,-0.29,-0.55,0.68,0.37,,0.37,-0.42,-0.21,0.19,0.49,0.5,0.18,-0.13
CC(=O)OCC1=C(C(=O)O)N2C(=O)C(NC(=O)CSC(=NC(C)C)NC(C)C)C2SC1 (stereo not given) [Cefathiamidine],,0.65,-0.3,-0.86,0.86,-0.47,-1.11,-0.6,,0.84,-1.06,-1.21,-1.16,-0.68,-1.54,0.21,-0.66
Cc1nnc(SCC2=C(C(=O)O)N3C(=O)[C@@H](NC(=O)Cn4cnnn4)[C@H]3SC2)s1 [Cefazolin Sodium],,-1.09,0.3,0,0.46,1.43,,0.05,2.2,0.25,1.09,0.52,0.22,,-0.81,0.08,1.95
OCc1ccccc1O[C@@H]1O[C@H](CO)[C@@H](O)[C@H](O)[C@H]1O [Salicin],,0.58,-0.14,0.38,-0.42,-0.12,0.72,-0.68,-0.9,,-0.58,-0.13,-0.5,0.42,,-0.09,-0.5
O=C1NC(=O)C(c2ccccc2)(c2ccccc2)N1 [Phenytoin],,-0.03,0.07,-0.25,0.51,0.23,0.5,,,0.49,-0.93,-0.45,-0.09,,-0.04,0.18,-0.22
CC1(C)S[C@@H]2[C@H](NC(=O)COc3ccccc3)C(=O)N2[C@H]1C(=O)O [Penicillin V potassium salt],,,0.91,-1.58,,-0.1,,0.44,0.49,0.57,-0.72,-0.94,-0.74,-0.32,-1.08,-0.23,-1.14
CCC(C)C1OC2(CCC1C)CC1CC(CC=C(C)C(OC3CC(OC)C(OC4CC(OC)C(O)C(C)O4)C(C)O3)C(C)C=CC=C3COC4C(O)C(C)=CC(C(=O)O1)C34O)O2 (stereo not given) [Ivermectin],,-1.61,-0.12,-0.07,,-0.12,0.26,1.17,1.39,1.13,0.26,2.13,0.72,1.28,0.72,2.99,1.41
CN(C)[C@@H](CCOc1cccc2ccccc12)c1ccccc1 [Dapoxetine HCl],,0.05,-0.23,0.84,-0.41,0.55,0.47,-0.39,-0.49,,0.57,1.25,-0.47,,-0.01,-0.28,-0.41
